In the library only some 2.8% were active in any assay of this set; here they are far more common.
FXN GAA850 act: increases GAA850 frataxin promoter reporter activity; AID 540364; actives 0.56% (n = 360,000); HEK293 lucGAA850 FXN promoter luciferase reporter, 24 h; percent of 10 µM SAHA response; activation, % at 6 µM;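 active means activation above the average of all compounds screened plus 3 SD, cutoff fixed separately per campaign, cut at about 7.5% in these data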;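 further: 0% = DMSO wells and 100% = 10 µM SAHA wells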
Wnt bcat act: activates Wnt/beta-catenin signaling in a reporter cell assay; activator, plate reader; AID 743398; activation, % at 9.35 µM; actives 1.2% (n = 300,000); in the data active means activation above about 30%, passing the limit was not always enough; inconclusive means no clear call, values can overlap the other calls;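 further: 0% = neutral control wells and 100% = positive control wells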
esBAF inh: blocks esBAF chromatin remodeling in mouse ES cells | AID 602393 | actives 2% (n = 350,000) | Bmi1-luciferase knock-in reporter, 24 h; 100% = twice the neutral-well signal | reporter increase, % at 12.5 µM; in the data active means activation above about 40%; inconclusive means no clear call, values can overlap the other calls;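 further: 0% = median of the plate's neutral control wells and 100% = double that signal; a rise in the Bmi1 reporter signal indicates esBAF inhibition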
MITF TRPM1 HTS: activators of MITF-driven TRPM1 promoter activity in SK-MEL-5 cells. SK-MEL-5 TRPM1-promoter luciferase, 24 h; % of positive control, neutral wells = 0. actives 0.75% (n = 300,000). activation, % at 12.5 µM;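 active means mean activation of at least 80% with every replicate also reaching 80%; inconclusive means mean reaches 80% but some replicate falls short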;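 further: 0% = neutral control wells and 100% = parthenolide positive control wells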
* marks the source's active call; other numbers are inactive results.

Screening COCC(=O)Nc1ccc2c(c1)[C@H]1C[C@@H](CC(=O)NCc3ccccn3)O[C@@H](CO)[C@H]1O2 returned esBAF inh -2.
`Cc1ccc(CNC(=O)C2CC(c3cccc([N+](=O)[O-])c3)=NO2)cc1` (centres undefined) gave FXN GAA850 act -1, Wnt bcat act 3, esBAF inh 9 and MITF TRPM1 HTS 0.
For Cc1ccc(SCCSc2nc(N)cc(=O)[nH]2)cc1 the results were FXN GAA850 act 1, Wnt bcat act -1 and esBAF inh 10.
For COc1cc2ccccc2cc1C(=O)OCC(=O)N1CCOCC1 the results were FXN GAA850 act 0, esBAF inh 10 and MITF TRPM1 HTS 1.
For COc1ccccc1C(=O)NC(=O)Nc1cccc(Cl)c1 the results were FXN GAA850 act 7, Wnt bcat act 43*, esBAF inh -2 and MITF TRPM1 HTS 46.
Screening Cc1csc(NC(=O)c2ccccc2O)n1 returned FXN GAA850 act 6, esBAF inh 36 and MITF TRPM1 HTS 27.
Screening Cc1ccccc1S(=O)(=O)N1C[C@@H](O)COC[C@H]2O[C@@H](CC(=O)N3CCC(Cc4ccccc4)CC3)CC[C@@H]21 returned esBAF inh 4.
Screening COc1ccc(OCc2cc(C(=O)NC(C)c3cnn(C)c3)no2)c(Cl)c1 (centres undefined) returned FXN GAA850 act 3, Wnt bcat act 25, esBAF inh 54* and MITF TRPM1 HTS 81*.
Screening COc1cccc(NC(=O)N(C)C[C@@H]2OCc3cn(nn3)CCCC(=O)N([C@@H](C)CO)C[C@@H]2C)c1 returned esBAF inh -7.
CO[C@@H]1CN(C)C(=O)c2cc(NS(=O)(=O)c3ccc(Cl)cc3)ccc2OC[C@@H](C)N(C(=O)NC(C)C)C[C@@H]1C was read as esBAF inh -3.
`O=c1oc(-c2ccc(Br)cc2)nc2ccccc12` gave FXN GAA850 act 2, Wnt bcat act 8, esBAF inh 46* and MITF TRPM1 HTS 5.
CO[C@H]1CN(C)C(=O)c2cc(NS(=O)(=O)c3ccc(Cl)cc3)ccc2OC[C@H](C)N(C)C[C@H]1C was read as esBAF inh -1.
`CO[C@@H]1CN(C)C(=O)c2ccc(NC(=O)C3CC3)cc2OC[C@H](C)NC[C@H]1C` gave esBAF inh 0.
`CCn1c(NC(=O)c2ccccc2)nc2ccccc21` gave FXN GAA850 act 1 and Wnt bcat act 31*.
O=C(Nc1cccc(-c2ccc(N3CCOCC3)nn2)c1)c1cccc(Cl)c1 was read as FXN GAA850 act 2, Wnt bcat act 35* and esBAF inh 71*.
Screening COn1c(-c2ccc(Cl)cc2)nc2ccc(Cl)cc21 returned FXN GAA850 act 5, Wnt bcat act 57*, esBAF inh 5 and MITF TRPM1 HTS 22.
`CCOC(=O)C(=O)Nc1ccc(OCc2ccccc2)cc1` gave FXN GAA850 act 1, Wnt bcat act -1, esBAF inh -5 and MITF TRPM1 HTS 4.
`CC(C)NC(=O)N(C)C[C@H]1Oc2c(NC(=O)NC3CCCCC3)cccc2C(=O)N([C@H](C)CO)C[C@H]1C` gave esBAF inh 5.
Screening COc1ccc2cc(-c3ccccc3)ncc2c1 returned FXN GAA850 act 4, Wnt bcat act 32*, esBAF inh 2 and MITF TRPM1 HTS 40.
`CN1CCN(C(=O)C[C@H]2CC[C@H]3[C@@H](COC[C@@H](O)CN3C(=O)Nc3ccc(Cl)cc3)O2)CC1` gave esBAF inh 33.
`O=C(NCCc1ccccn1)c1ccc2nc(Cc3ccccc3F)oc2c1` gave FXN GAA850 act 3, Wnt bcat act 16, esBAF inh 72* and MITF TRPM1 HTS 54.
`Cc1ccc(N2CN=c3s/c(=C\c4ccccn4)c(=O)n3C2)cc1` gave FXN GAA850 act 1, Wnt bcat act 3, esBAF inh 77* and MITF TRPM1 HTS 51.
O=C(Nc1ccc(-c2cn3ccsc3n2)cc1)C1CC1 was read as FXN GAA850 act 1, Wnt bcat act 42*, esBAF inh 38 and MITF TRPM1 HTS 58.
For CC1(C)Nc2ccccc2C(=O)N1c1ccc(Br)cc1 the results were FXN GAA850 act 1 and Wnt bcat act 66*.
Screening c1ccc2oc(-c3ccc4nc[nH]c4c3)nc2c1 returned FXN GAA850 act 2, esBAF inh 47* and MITF TRPM1 HTS 98*.
`Cc1noc(C)c1S(=O)(=O)Nc1ccc2c(c1)CC(=O)N([C@@H](C)CO)C[C@@H](C)[C@H](CN(C)C(=O)Nc1ccc3c(c1)OCO3)O2` gave esBAF inh 6.
Screening COc1cccc(Oc2nnnn2-c2ccccc2)c1 returned FXN GAA850 act 4 and esBAF inh 58*.
`CC1CCc2c(sc(/N=C/c3cccnc3)c2C(N)=O)C1` (centres undefined) gave FXN GAA850 act 1 and Wnt bcat act 1.
Screening C[C@@H]1CN([C@H](C)CO)C(=O)c2cc(NS(=O)(=O)c3cccs3)ccc2O[C@@H]1CN(C)S(=O)(=O)c1ccc(Cl)cc1 returned esBAF inh -4.
For O=C(C[C@@H]1CC[C@@H](NC(=O)c2cnccn2)[C@@H](CO)O1)NCc1ccccc1F the results were esBAF inh 2.
C[C@H](CO)N1C[C@H](C)[C@@H](CN(C)C(=O)c2ccccn2)Oc2ncc(C#Cc3ccccn3)cc2C1=O was read as esBAF inh -5.
For O=C(c1cccs1)N1CCN(C(=O)c2cn(-c3ccccc3)nc2-c2ccccc2)CC1 the results were FXN GAA850 act 1, Wnt bcat act 12, esBAF inh 54* and MITF TRPM1 HTS 25.
Screening Cc1nc(NCCc2ccccc2)sc1C(=O)N(C)C returned FXN GAA850 act 1, Wnt bcat act 8, esBAF inh 41* and MITF TRPM1 HTS 41.
Screening COCCNc1nc2cc(-c3ccc(C)cc3)sc2c(=O)n1C returned FXN GAA850 act 5, Wnt bcat act -1 and esBAF inh 55*.
Screening O=C(Nc1ncccc1O)c1ccc2ccccc2c1 returned FXN GAA850 act 0, Wnt bcat act 63*, esBAF inh -43 and MITF TRPM1 HTS 4.
For CO[C@H]1CN(C)C(=O)c2cc(NS(=O)(=O)c3c(C)noc3C)ccc2OC[C@H](C)NC[C@@H]1C the results were esBAF inh 4.
`CCC(=O)N1C[C@@H](O)COC[C@@H]2O[C@H](CC(=O)NCc3ccccc3Cl)CC[C@H]21` gave esBAF inh -5.
`CCOC(=O)CN1C(=O)S/C(=C/c2cc(C)n(C)c2C)C1=O` gave FXN GAA850 act 3, Wnt bcat act 40*, esBAF inh 47* and MITF TRPM1 HTS 88*.
Screening CCCOc1ccc(C(=O)Nc2ccc3c(c2)OCO3)cc1 returned FXN GAA850 act 2, Wnt bcat act 43*, esBAF inh 20 and MITF TRPM1 HTS 68.
For CCC(=O)N(C)C[C@@H]1Oc2cc(-c3ccccc3C)ccc2S(=O)(=O)N([C@@H](C)CO)C[C@H]1C the results were esBAF inh -1.
Screening Fc1ccccc1CSCc1nc2ccccc2[nH]1 returned FXN GAA850 act 2, Wnt bcat act 2, esBAF inh 64* and MITF TRPM1 HTS 90*.
